# Compound activity: PubChem BioAssay, Buhrlage Lab, Dana-Farber Cancer Institute and Novartis Institutes for BioMedical Research (Cambridge, Mass)
# USP8 inh – inhibitors of human USP8 deubiquitinase; P40818; purified USP8, Ub-rhodamine cleavage fluorescence, 30 min; inhibition, % at 20 µM; 4.2% of 47,000 active; AID 1645853
# USP10 inh – blocks human USP10 ubiquitin-rhodamine cleavage | purified USP10, Ub-rhodamine fluorescence, 60 min | inhibition, % at 20 µM | 1.1% of 47,000 active | AID 1645856
# USP7 block – blocks human USP7 ubiquitin-rhodamine cleavage; 0.3% of 47,000 active; AID 1645854; Q93009; purified USP7, Ub-rhodamine cleavage fluorescence; inhibition, % at 20 µM
# USP17 inh – inhibitors of human USP17 deubiquitinase; purified USP17, Ub-rhodamine cleavage fluorescence, 3 h; 6.5% of 47,000 active; A8MUK1; inhibition, % at 50 µM
# USP30 inh – blocks human USP30 ubiquitin-rhodamine cleavage; 5.3% of 47,000 active; AID 1645860; purified USP30, Ub-rhodamine cleavage fluorescence; inhibition, % at 25 µM
# Target sequence (Q70CQ3 whole entry, looked up): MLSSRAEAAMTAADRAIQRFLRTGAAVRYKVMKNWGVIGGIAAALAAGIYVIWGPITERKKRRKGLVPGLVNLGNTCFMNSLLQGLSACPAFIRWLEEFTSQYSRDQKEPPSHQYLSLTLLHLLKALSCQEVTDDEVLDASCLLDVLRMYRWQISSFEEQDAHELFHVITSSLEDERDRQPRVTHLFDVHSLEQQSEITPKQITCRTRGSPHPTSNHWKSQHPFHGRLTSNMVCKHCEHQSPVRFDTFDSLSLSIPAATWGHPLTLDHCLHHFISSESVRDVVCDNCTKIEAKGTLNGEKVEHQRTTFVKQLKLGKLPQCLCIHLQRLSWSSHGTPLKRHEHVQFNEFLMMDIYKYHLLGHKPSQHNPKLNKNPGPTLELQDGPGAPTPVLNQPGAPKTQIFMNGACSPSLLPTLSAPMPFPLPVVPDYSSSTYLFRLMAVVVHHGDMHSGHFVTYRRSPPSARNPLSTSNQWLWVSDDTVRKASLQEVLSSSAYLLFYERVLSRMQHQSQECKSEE
# USP28 inh – blocks human USP28 ubiquitin-rhodamine cleavage | Q96RU2 | purified USP28, Ub-rhodamine cleavage fluorescence, 30 min | inhibition, % at 25 µM | 3% of 47,000 active | AID 1645857
# A number is an active result; – = inactive; · = no result given. Shown are actives, neighbours in structure and some others; about 13% of the full set was active somewhere. Rule as the data show it: active = inhibition above about 30%; inactive = the rest.
SMILES,USP8 inh,USP10 inh,USP7 block,USP17 inh,USP30 inh,USP28 inh
COc1ccc(C(=O)Nc2cc(F)c3nc(N4CCOCC4)ccc3c2)c(OC)c1,78,–,–,73,–,–
CCCCNC(=O)CCCn1c(=O)c2ccccc2n(CC(=O)NCCC2=CCCCC2)c1=O,–,–,–,–,–,–
CN(C)c1ncnc2c1ncn2[C@@H]1CC[C@@H](NCc2ccc(F)cc2)[C@@H](O)[C@@H]1O,–,–,–,–,–,–
Cc1cccc(C(C)C)c1NC(=O)Cn1c(COc2ccccc2)nc2ccccc21,–,–,–,·,–,–
CCn1c2ccccc2c2cc(NC(=O)Cc3ccccc3Cl)ccc21,–,–,–,–,–,–
CNc1nc2c(c(=O)n1-c1ccccc1)CN(S(=O)(=O)c1cccc(F)c1)CC2,–,–,–,–,–,–
Cc1cc(C)n2nc(C(=O)N3CCCC(c4ccn[nH]4)C3)cc2n1 (centres undefined),–,–,–,–,–,–
COc1cc(CN2CCC3(CC2)Nc2ccccc2C2=NCCN23)cc(OC)c1OC,–,–,–,–,–,–
CCn1ncc(CN(C)C(=O)Nc2ccc(Cl)cc2)c1C,–,–,–,–,31.7,–
Cc1c(Cl)ccc2c(=O)c3c([nH]c12)CCN(CC(=O)NCc1ccc2c(c1)OCO2)C3,46,–,–,49,–,32
c1ccc(-c2cc(Nc3c4c(nc5ccccc35)CCCC4)n[nH]2)cc1,–,–,–,44,–,–
COc1ccccc1CCNC(=O)Cc1cc(-c2ccc(F)cc2)on1,–,–,–,–,–,–
COc1cccc(NC(=O)C(=O)c2c(-c3ccccc3)cc3ccccn23)c1,–,–,–,–,–,–
CNC(=O)N1CCCN(C2CCN(Cc3ccccc3)C2=O)CC1 (centres undefined),–,–,–,–,30.3,–
COc1ccc(C(C(=O)NC2CCCC2)N(Cc2ccccc2Cl)C(=O)c2ccco2)cc1 (centres undefined),–,–,–,–,35,–
CCn1nccc1CN(C)C(=O)c1cc(C2CC2)nc2c1c(C)nn2C(C)C,–,–,–,–,–,–
COCCCNC(=O)COc1ccc(S(=O)(=O)NC(C)(C)C)cc1,–,–,–,–,–,–
Cc1nc2ncnn2c(C)c1CCC(=O)NC(C)c1ccccc1 (centres undefined),–,–,–,–,–,–
CC[C@@H](C(=O)[C@@H](C)[C@@H](O)[C@H](C)CCc1ccc(C)c(O)c1C(=O)O)[C@@H]1O[C@](CC)([C@H]2CC[C@](O)(CC)[C@H](C)O2)C[C@@H]1C,–,60.3,–,56.4,59.6,–
Cc1c(S(=O)(=O)NC2CCCCCC2)cc(C(=O)N2CCCC2)n1C,–,–,–,–,–,–
Cc1ncc(C(=O)NC2CCCC2)c(=O)n1CC(=O)Nc1ccccc1Cl,–,–,–,–,–,–
NC(=O)c1ccsc1NC(=O)COC(=O)c1ccc(Cl)c(Cl)c1,–,–,–,–,–,–
COc1ccc2nc(N3CC(C(=O)Nc4ccc(C(N)=O)cc4)C3)sc2c1,–,–,–,65,62,32
NC(=O)C1(N2CCCCC2)CCN(C(=O)c2[nH]nc3c2CCc2ccccc2-3)CC1,86.5,–,–,59.1,–,–
COc1ccc(Cl)cc1NC(=O)c1ccc(N2CCCCC2)nn1,–,–,–,–,–,–
SMILES,USP8 inh,USP10 inh,USP7 block,USP17 inh,USP30 inh,USP28 inh
COc1cc(C(=O)NC2(C(F)(F)F)C(=O)Nc3c2c(=O)n(C)c(=O)n3C)cc(OC)c1OC (centres undefined),–,–,–,–,–,–
COc1ccccc1NC(=O)c1coc(NC(=O)c2ccccc2)n1,–,–,–,–,–,–
O=C(Nc1ccccc1)Nc1nccn(-c2ccc3c(c2)CCC3)c1=O,–,–,–,30,39,–
COc1ccc(NC(c2nnc(-c3ccccc3)o2)c2ccccc2F)c(OC)c1 (centres undefined),–,–,–,–,–,–
Cc1ccc(CNC(=O)[C@@H](NC(=O)C2CCN(C(=O)[C@@H](N)Cc3ccccc3)CC2)C(C)C)cc1,–,–,–,–,30.5,–
Cc1ccc(NC(=O)Cc2nnc3c(-c4nc(C5CC5)no4)cccn23)cc1F,93,54,53,–,–,–
